Compound activity deposited in PubChem by National Center for Advancing Translational Sciences (NCATS).
This excerpt belongs to a sample that is enriched for hits.
Pf Dd2 growth: inhibitors of Plasmodium falciparum Dd2 growth | P. falciparum Dd2 growth, SYBR Green, 72 h | Potency, µM (doses to about 28.9 µM), most hits filed as inhibitors | 120,000 tested, 4.3% active | AID 1347417; active = well fitted inhibition curve with a large enough effect; also: nearly all actives have a fitted effect of over 65% in size
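Infected erythrocytes (Dd2, 0.3% parasitemia, 2.5% hematocrit final) are added to compound in RPMI-1640/Albumax II medium, grown 72 h at 37C in low oxygen, then lysed with saponin/Triton-X containing SYBR Green and read by fluorescence.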
A number is an active result; i = inactive; [ ] = dose if it differs, or a comment.

SMILES	Pf Dd2 growth
CN1[C@@H](CCC(=O)Nc2ccccc2)CNC(=O)[C@@H]2[C@H]1CCN2Cc1ccc(C(F)(F)F)cc1	i
CN1CC2(CCN(C(=O)CC3CCCCC3)CC2)CC1C(=O)N1CCOCC1 (centres undefined)	i
O=C1NCC(=O)N2CCN(C(=O)c3cnnn3-c3ccccc3)CC12 (centres undefined)	i
CC(C)NC(=O)c1nc(-c2cccnc2)c2cnccn12	i
CNC(=O)C1(N2CCC[C@H]2C(=O)NCCc2ccccn2)CCCCC1	i
O=c1c2c(CO)c(-c3ccc(F)cc3)nn2ccn1Cc1ccc(Br)cc1	8.9µM
O=C(COc1ccccc1)Nc1ccc2nc(SCC(=O)N3CCCC3)sc2c1	11.2µM
COc1cccc(CNC(=O)c2ccc3c(c2)N(Cc2ccc(F)cc2Cl)C(=O)c2ccccc2S3)c1	11µM
Cc1ccc(C(=O)N2CCc3sc(C(=O)NCc4cc(F)cc(F)c4)cc3C2)cc1	8.9µM
CCOc1ccc(C2Cn3nnc(-c4nc(-c5cccnc5)no4)c3CO2)cc1 (centres undefined)	i
COc1ccccc1CC(=O)N1CCCc2ncc(C(=O)Nc3cccc(C(F)(F)F)c3)cc21	4.5µM
Cc1cccc(S(=O)(=O)c2cn(C)c3cc(N4CCCCCC4)c(F)cc3c2=O)c1	i
O=C1NCC2(CCN(C(=O)c3ccc4c(c3)OCO4)CC2)Oc2ccccc21	i
COc1ccc(-c2cc(-c3cccc(CO)c3)cn3cncc23)cn1	4µM
COc1cc([C@@H]2c3cc4c(cc3[C@H](O)[C@@H](CO)[C@@H]2C(=O)N2CCCC2)OCO4)cc(OC)c1OC	i
COCCN1C(=O)CS(=O)C12CCN(S(=O)(=O)c1cn(C)cn1)CC2 (centres undefined)	i
O=C(Nc1ccc(C2(C(=O)NCc3ccc4c(c3)OCO4)CCCCC2)cc1)C1CC1	12.6µM
O=c1c2oc3ccccc3c2n(Cc2cccc(C(F)(F)F)c2)c(=O)n1Cc1ccc2c(c1)OCO2	7.9µM
CCC[C@H]1C[C@H]1C(=O)N1CCC2(CCC(=O)N(CC(N)=O)C2)CC1	i
COCC(=O)N[C@@H]1CN(Cc2cccc(F)c2F)C[C@H]1CO	i
CN1C(=O)C2(CCN(C(=O)c3ccc(Cl)cc3)C2)c2ccccc21 (centres undefined)	i
CCc1c(C)c(C#N)c2nc3ccccc3n2c1Nc1cccc(C(F)(F)F)c1	2.24µM
COC(=O)[C@H](Cc1ccc(OC)cc1)NC(=O)[C@@H]1CNCCN1C(C)=O	i
COc1ccc(-n2nc(C3CCCN(C(=O)c4ccc(C)cc4)C3)[nH]c2=O)cc1 (centres undefined)	i
CCSC1=NC2(CCN(C(=O)NC3CCCCC3)CC2)N=C1c1ccc(OC)cc1	7.1µM
SMILES	Pf Dd2 growth
COc1ccc(C(=O)NC2CCN(c3cnn(CC4CC4)c(=O)c3)CC2)c(OC)c1	7.9µM
COc1ccccc1C1C=C(c2ccc(C(C)C)cc2)Nc2nnnn21 (centres undefined)	i
CN1CC2(CCN(C(=O)NCc3ccc(F)cc3)CC2)CC1C(=O)N1CCOCC1 (centres undefined)	i
COCCCNC(=O)N1CC[C@H]2C(=O)NCCCCCCN(Cc3ccncc3)[C@@H]2C1	i
Cc1c(C(=O)NCc2ccccc2Cl)sc2nc(-c3ccc(F)cc3)cn12	i
COc1cc(OC)c(OC)cc1CN1CCc2nc(N3CCN(c4ncccn4)CC3)ncc2C1	7.94µM
O=C(CC1CCCN(c2cn[nH]c(=O)c2)C1)N1CCCCC1 (centres undefined)	i
Cc1nn(C)cc1CN(C)C(=O)c1cn2ccnc(-c3ccccc3)c2n1	i
Cc1cccc(-c2[nH]ncc2CN)c1	i
COc1cc(CN(C(=O)C2CCC2)[C@H]2CCCCNC2=O)ccc1OCCc1scnc1C	i
Cc1ccc(-c2nc(C3CC(=O)N(c4ccc(F)cc4)C3)no2)cc1 (centres undefined)	i
CCOC(=O)c1ccc(NC(=O)Cn2nc(SC)c(S(=O)(=O)c3ccc(Cl)cc3)c2N)cc1	11µM
CC(C)(C)NC(=O)N1CC[C@H]2C(=O)NCCCCCN(Cc3cccnc3)[C@@H]2C1	i
C=Cc1ccc(CSc2nnc(C)n3c2cc2occc23)cc1	i
COc1cccc(C2CCN(Cc3cn(-c4ccccc4)nn3)C2)c1OC (centres undefined)	12.6µM
COc1ccc(CN2CCNc3cnc(Nc4cccnc4)cc3C2)cc1O	i
CN1C(=O)CS(=O)(=O)C12CCN(C(=O)c1ccncc1)CC2	i
COC(=O)c1ccc2nc(C[C@@H]3C[C@@H](C(C)C)[C@H](CNCc4ccc(NC(C)=O)cc4)C=C3C)[nH]c2c1	i
NC(=O)C1CCN(C(=O)c2ccc3c(c2)N(Cc2cccc(Cl)c2)C(=O)c2ccccc2S3=O)CC1 (centres undefined)	i
O=C([C@@H]1C[C@H](Oc2cccnc2)CN1C(=O)c1n[nH]c2ccccc12)N1CCOCC1	i
CCOC(=O)C1=C(CN(CC)Cc2ccccc2)NC(=O)NC1c1ccc(Cl)cc1 (centres undefined)	i
CCOCCn1cc(C2CCN(S(=O)(=O)c3ccc(Cl)cc3Cl)CC2)c2ccccc21	i
O=C(O)CCC(=O)N1Cc2ccccc2CC2(CCCN(CC3CCCCC3)C2)C1 (centres undefined)	i
Cn1cnc(S(=O)(=O)N2CCC(N3C(=O)C4(CCCC4)C3c3ccccc3)CC2)c1 (centres undefined)	i
CCNCc1ccc(-c2ccccc2)o1	i
SMILES	Pf Dd2 growth
O=C(Cn1nc2c(cc1=O)CCCC2)NCc1nnc2ccccn12	i
COc1cccc(CNC(=O)c2c[nH]c3ncccc23)c1	i
CSc1ccccc1-c1ccc(N2CCN(C)CC2)nn1	i
CC(=O)Nc1cccc(NC(=O)Cc2csc(COc3cccc(C)c3)n2)c1	i
COc1ccc(-c2ccc3ncc(Nc4cccc(F)c4)n3n2)cn1	i
CC(C)CNC(=O)C1Cn2cccc2C(=O)N1Cc1ccccc1 (centres undefined)	i
Cc1cccc2nc(C(=O)N3CCC(=O)N(CC4CC4)C(C(C)C)C3)cn12 (centres undefined)	i
COCCN1CC(CO)C2(CCN(C(=O)Cc3ccccc3OC)CC2)C1 (centres undefined)	i
Cc1noc(C)c1-c1cc(-c2ccccc2)cn2cncc12	5.62µM
COc1ccc(-c2noc([C@@H]3CCCN3C(=O)Cc3ccccc3Cl)n2)cc1OC	i
O=C(CCc1ccnc(N2CCOCC2)c1)N1CCN(C(=O)c2ccco2)CC1	i
Cc1cnc(N2CC3CCC(C2)N3CC(F)(F)F)s1	i
COc1ccc(C(=O)N2CCC(Cc3nc(-c4ccc(F)cc4)no3)CC2)c(OC)n1	i
CC(C)CN1CCCC(c2nc3ccc(F)cc3c(=O)[nH]2)C1 (centres undefined)	5µM
Cc1cnn(CCC(=O)N2CCCn3ccnc3C2c2cnn(C)c2)c1 (centres undefined)	i
CC(=O)NCCC(=O)N1CCCC1C(=O)Nc1cccc(-n2cccn2)c1 (centres undefined)	i
CCOc1cccc(CNC(=O)C2CCCCC(=O)N2Cc2cccc(OC)c2)c1 (centres undefined)	i
Cc1ccc(C2C=C(c3ccccc3)Nc3nc(NS(=O)(=O)c4ccc(C)cc4)nn32)cc1 (centres undefined)	i
O=C(Nc1ccc([C@@H](O)[C@H]2COCC(=O)N2Cc2ccc(F)cc2)cc1)C1CCC1	i
Cc1cnc(C(=O)N2CCCCCCNC(=O)[C@@H]3CCC[C@@H]32)cn1	i
CC(C)(C)c1coc([C@@H]2COCCN2Cc2cnc[nH]2)n1	i
Cc1ccn(CCCNc2cc(C(C)C)ncn2)n1	i
CCCc1nnc(C[C@@H]2C[C@@H](C(C)C)[C@H](CN3CCC(CO)CC3)C=C2C)o1	10µM
O=C(c1cscn1)N1CCC2(CC1)CN(c1ccncn1)CC2CO (centres undefined)	i
Cc1ccc(S(=O)(=O)c2cn(Cc3cccc(C)c3)c3cc4c(cc3c2=O)OCO4)cc1	i
